HTR5A inv ag: HTR5A inverse agonists in luminescence cell assay, primary screen, counter-screen for OPRM1-OPRD1 heterodimer inverse agonist project, full-deck HTS; inhibition, % at 9.3 µM; 0.083% of 340,000 active; HTR5A cell line, inverse agonism; 5-hydroxytryptamine receptor 5A (Homo sapiens), P47898; in the data active = inhibition mostly above about 23%, no sharp cut-off; inactive = mostly below about 18%
OPRM1-OPRD1 inv: inverse agonists of MOR-DOR heterodimerization, primary screen, cell-based, luminescence. cell-based MOR-DOR heterodimer luminescence, inverse agonism. inhibition, % at 9.3 µM. 0.21% of 340,000 active. AID 504357, 2011; in the data active = inhibition above about 22%, passing the limit was not always enough
Target sequence (P35372 whole entry, looked up): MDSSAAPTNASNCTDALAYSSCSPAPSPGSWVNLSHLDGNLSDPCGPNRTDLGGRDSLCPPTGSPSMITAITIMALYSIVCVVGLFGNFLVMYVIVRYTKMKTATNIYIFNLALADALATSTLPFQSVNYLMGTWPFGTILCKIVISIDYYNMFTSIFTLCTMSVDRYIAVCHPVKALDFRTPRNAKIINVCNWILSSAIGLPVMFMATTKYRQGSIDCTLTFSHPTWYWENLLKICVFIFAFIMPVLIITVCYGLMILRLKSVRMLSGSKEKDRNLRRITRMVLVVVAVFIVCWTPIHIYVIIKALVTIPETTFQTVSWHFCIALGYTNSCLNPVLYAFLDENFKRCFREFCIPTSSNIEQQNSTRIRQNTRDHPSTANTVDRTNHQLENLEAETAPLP
Target sequence (P41143 whole entry, looked up): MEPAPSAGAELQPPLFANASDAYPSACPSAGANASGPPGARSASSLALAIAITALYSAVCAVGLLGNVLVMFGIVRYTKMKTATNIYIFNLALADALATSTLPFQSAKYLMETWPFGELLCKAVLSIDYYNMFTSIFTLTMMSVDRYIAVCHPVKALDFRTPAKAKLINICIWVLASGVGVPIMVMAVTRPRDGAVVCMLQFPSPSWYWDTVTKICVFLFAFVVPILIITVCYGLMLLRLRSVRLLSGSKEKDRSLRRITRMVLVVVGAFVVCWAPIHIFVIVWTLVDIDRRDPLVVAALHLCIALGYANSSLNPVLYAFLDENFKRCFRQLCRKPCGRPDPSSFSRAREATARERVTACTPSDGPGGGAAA
PvdQ inh: P. aeruginosa PvdQ acylase inhibitors, primary screen, biochemical, fluorescence, plate reader and imaging, single point; purified PvdQ acylase; 0.063% of 340,000 active; PvdQ acylase [Pseudomonas aeruginosa LESB58]; inhibition, % at 10 µM; in the data active = inhibition above about 30%, passing the limit was not always enough
HTR5A ag ctr: HTR5A agonists in luminescence cell assay, primary screen, counter-screen for OPRM1-OPRD1 heterodimer agonist project, full-deck HTS; 5-hydroxytryptamine receptor 5A (Homo sapiens), P47898; cell-based; activation, % at 9.3 µM; 0.61% of 340,000 active; in the data active = activation mostly above about 9.5%, no sharp cut-off; inactive = mostly below about 7.6%
CR mimetic SO: reduction of superoxide in aged yeast, primary screen, HTS | S. cerevisiae aged cells, superoxide DHE fluorescence; stronger effect = lower value | superoxide response (% of plate mean), % at 10 µM | 0.18% of 330,000 active | AID 2690, 2010;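 active = superoxide response under a set limit, about three screen SD below normal, cut at about 65% in these data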;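 note: yeast aged for seven days with compound at 30 °C before DHE staining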
MOR-DOR ag-1: agonists of OPRM1-OPRD1 heterodimerization, primary screen, cell-based, luminescence; Mu-type opioid receptor (Homo sapiens) + Delta-type opioid receptor (Homo sapiens), …; AID 504326, 2011; cells; 0.3% of 340,000 active; activation, % at 9.3 µM
CR mimetic CP: superoxide lowering in aged yeast cells, confirmation, cherry picked compounds. AID 434994, 2010. superoxide response (% of plate), % at 10 µM. S. cerevisiae aging, superoxide DHE fluorescence; stronger effect = lower value. shares compounds with CR mimetic SO. 1% of 850 active;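 active = superoxide signal below 65% of the plate average of sample wells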;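 note: cells aged with compound for 7 days at 30 degrees C before staining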
DHE counter: DHE quenching or ROS scavenging interference in aged yeast, artefact control for yeast caloric restriction mimetic project, S. cerevisiae BY4741, flow cytometry; shares compounds with CR mimetic SO; DHE fluorescence; stronger effect = lower value; fluorescence response, % at 10 µM; 850 tested, under 10 active; AID 435000, 2010;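 active = fluorescence response below 15%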;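 note: lower means stronger quenching of DHE signal or ROS scavenging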
OPRM1-D1 ag cf: agonists of MOR-DOR heterodimerization, confirmation, cell-based, luminescence; cells, luminescence complementation; 45% of 830 active; activation, % at 9.3 µM; shares compounds with MOR-DOR ag-1
HTR5A ag ctr2: HTR5A agonists in cells, counter-screen for OPRM1-OPRD1 heterodimer agonist project, cell-based, luminescence | activation, % at 9.3 µM | 8% of 830 active | shares compounds with MOR-DOR ag-1 | HTR5A agonist counterscreen; in the data active = activation above about 17%
MOR-DOR ag-2: OPRM1-OPRD1 heterodimerization promoters, counter-screen for HTR5A agonist project, cell-based, luminescence; shares compounds with HTR5A ag ctr; 13% of 800 active; activation, % at 9.3 µM; AID 504913, 2011; U2OS counter-screen cells, complementation luminescence, 3 h
HTR5A ag conf: HTR5A agonists, retest of hits, confirmation, cell-based, luminescence; shares compounds with HTR5A ag ctr; HTR5A agonist cell assay; activation, % at 9.3 µM; 17% of 800 active; in the data active = activation above about 17%
Large screens that a line does not name were inactive (follow-up assays come after a bar, where shown). A selection: hits, their analogues and other compounds. The true share with any hit is near 1.3%. Cut-off read from the data, not from the text of the source, unless noted: active = activation above about 18%; inactive = the rest.

CCCCn1c(=N)n(CC(O)COc2ccccc2)c2ccccc21 (stereo unspecified)	none
Cc1nnsc1-c1c(C(=O)N2CCOCC2)c(C)nn1-c1ccc(Cl)cc1	CR mimetic SO 46 | CR mimetic CP inactive | DHE counter inactive
COc1ccc(/C=C2\C(=O)NC(=O)c3ccccc32)cc1OC	none (no result: CR mimetic SO)
COCc1c(C(=O)N/N=C/c2cccc3ccccc23)nnn1-c1nonc1N	MOR-DOR ag-1 27 | OPRM1-D1 ag cf inactive | HTR5A ag ctr2 inactive
Cc1ccc(NC(=O)c2sc3nc(C)cc(C)c3c2N)cc1	CR mimetic SO 56 | CR mimetic CP inactive | DHE counter inactive
COc1ccc(NC(=O)Nc2cc(C(C)(C)C)on2)cc1OC	none
CCOC(=O)C1(CCOc2ccccc2)CCN(Cc2ccc3c(c2)OCCO3)CC1	MOR-DOR ag-1 25 | OPRM1-D1 ag cf 44 | HTR5A ag ctr2 inactive
Cc1ccc(C2(O)CN(c3ccccc3)C3=[N+]2CCS3)cc1 (stereo unspecified)	MOR-DOR ag-1 77 | OPRM1-D1 ag cf 194 | HTR5A ag ctr2 inactive
CCc1c(N)nc(N)nc1Nc1ccccc1C	MOR-DOR ag-1 21 (no result: CR mimetic SO) | OPRM1-D1 ag cf inactive | HTR5A ag ctr2 inactive
CCC(C)c1ccc(O)c(NC(=O)c2cccnc2)c1 (stereo unspecified)	none
C[C@@H]1COC(=O)[C@H](Cc2ccc(F)cc2)C/C=C\C[C@@H](CC(=O)NCCO)C(=O)N1	none
O=C(Cc1ccccc1F)Nc1cc(S(=O)(=O)N2CCOCC2)ccc1N1CCCC1	none (no result: HTR5A inv ag, OPRM1-OPRD1 inv, PvdQ inh, HTR5A ag ctr, MOR-DOR ag-1) | CR mimetic CP inactive | DHE counter inactive
CSCCC(/C(O)=C(\C#N)c1nc2ccccc2[nH]1)N1C(=O)c2ccccc2C1=O (stereo unspecified)	MOR-DOR ag-1 58 | OPRM1-D1 ag cf 49 | HTR5A ag ctr2 inactive
Cc1noc(NS(=O)(=O)c2ccc(N/C=C\C(=O)c3ccc(F)cc3)cc2)c1C	none (no result: HTR5A inv ag, OPRM1-OPRD1 inv, HTR5A ag ctr, MOR-DOR ag-1)
O=S(=O)(NC1CC1)c1ccc(S(=O)(=O)N2CCCC3(CCCCC3)C2)cc1	MOR-DOR ag-1 40 | OPRM1-D1 ag cf 32 | HTR5A ag ctr2 inactive
CN(C)C(CNC(=S)Nc1ccccc1)c1cccnc1 (stereo unspecified)	MOR-DOR ag-1 108 | OPRM1-D1 ag cf 103 | HTR5A ag ctr2 inactive
O=C(O)c1ccc(NS(=O)(=O)c2cc(Cl)ccc2Cl)cc1	HTR5A ag ctr 16 | CR mimetic CP inactive | DHE counter inactive | MOR-DOR ag-2 inactive | HTR5A ag conf inactive
Cc1ccc2nc(Cl)c3cc(C(=O)N(CCN(C)C)Cc4ccco4)sc3c2c1	MOR-DOR ag-1 32 | OPRM1-D1 ag cf inactive | HTR5A ag ctr2 inactive
O=c1[nH]cnc2c1nc(NCc1ccccc1)n2C1O[C@@H](CO)[C@H](O)[C@@H]1O (stereo partly specified)	none
O=C(Nc1ccccc1Cl)NC1(C(=O)NCCCN2CCOCC2)CCCCC1	none
N=c1n(Cc2ccccc2)c2ccccc2n1CC(O)COc1ccccc1 (stereo unspecified)	MOR-DOR ag-1 43 | OPRM1-D1 ag cf inactive | HTR5A ag ctr2 inactive
Cc1ncc([N+](=O)[O-])n1CC(=O)Nc1ccc(Br)cc1	none
CCNS(=O)(=O)c1ccc(NC(=O)Nc2ccc3c(c2)OCO3)cc1	MOR-DOR ag-1 111 | OPRM1-D1 ag cf 73 | HTR5A ag ctr2 inactive
COC(=O)c1ccccc1NS(=O)(=O)c1ccc(F)cc1	none | CR mimetic CP inactive | DHE counter inactive
COC(=O)NCC(c1ccc2c(c1)OCO2)N1CCN(c2ccccc2)CC1 (stereo unspecified)	MOR-DOR ag-1 217 | OPRM1-D1 ag cf 193 | HTR5A ag ctr2 inactive
O=C1c2ccccc2C(=O)N1CCOc1ccccc1Cl	none
CC(C)(C)c1ccc(/C=C(\C#N)C(=O)NCCN2CCOCC2)cc1	none
COc1ccc(/C=N/Nc2c(Cl)cc(Cl)cc2Cl)cc1CN1CCOCC1	MOR-DOR ag-1 31 | OPRM1-D1 ag cf inactive | HTR5A ag ctr2 inactive
CS(=O)(=O)Nc1ccc(C(=O)N2CCN(c3ccccc3)CC2)cc1	none | CR mimetic CP inactive | DHE counter inactive
O=C(c1sc2ccccc2c1Cl)N(Cc1cccs1)C1CCS(=O)(=O)C1 (stereo unspecified)	MOR-DOR ag-1 162 | OPRM1-D1 ag cf inactive | HTR5A ag ctr2 inactive
CCN1C(c2ccccc2)=C(c2ccccc2)S/C1=C\C=C1/SC(=S)N(C)C1=O	MOR-DOR ag-1 137 | OPRM1-D1 ag cf inactive | HTR5A ag ctr2 inactive
O=c1cc(-c2ccccc2)ss1	none (no result: CR mimetic SO)
OCC1(CCc2ccccc2)CCN(Cc2ccccc2Cl)CC1	MOR-DOR ag-1 55 | OPRM1-D1 ag cf 86 | HTR5A ag ctr2 inactive
CCC1=NC(c2ccc(OC)cc2)N(O)C1(C)C (stereo unspecified)	none
OC(COCC(F)(F)C(F)(F)C(F)(F)C(F)F)Cn1c2ccccc2c2ccccc21 (stereo unspecified)	none | CR mimetic CP inactive | DHE counter inactive
Cn1c(-c2c(N)n(-c3ccccc3)c3nc4ccccc4nc23)nc2ccccc21	MOR-DOR ag-1 19 | OPRM1-D1 ag cf 26 | HTR5A ag ctr2 inactive
C#CCN(C[C@@H](CC(C)C)NC(=O)OC(C)(C)C)S(=O)(=O)c1ccc(Br)cc1F	none (no result: CR mimetic SO)
O=C(CCCC(=O)c1ccccc1)Nc1ccc(O)cc1	none
COc1ccc2c(c1)C=C(CN1CCC(CO)(CCc3ccccc3)CC1)CO2	MOR-DOR ag-1 36 | OPRM1-D1 ag cf 54 | HTR5A ag ctr2 inactive

Compound activity (PubChem BioAssay)
